Experimental data reported in PubChem BioAssay (Tox21).
Values joined by “and” are separate entries in the source; they are usually repeats but may differ in a detail not shown here. Equal values may be shown once. Results filed as inconclusive are left out. Some compounds were tested as several samples or in several runs, with calls that do not always agree. Active and inactive are the calls of the source. Calls follow the shape of the dose curve; as a rule, active = well fitted inhibition curve with a large enough effect in the repeat runs; inconclusive = weak or mixed curves; inactive = no such curve, though single readings can be large or run the other way.
Potency is read from the fitted curve at half-maximal effect.

Each compound was assayed against Cytochrome P450 1A2 (Homo sapiens) (UniProt P05177) (assay: Cytochrome P450 Family 1 Subfamily A Member 2 (CYP1A2) small molecule antagonists: luciferase reporter qHTS assay (AID 1671199; also: nearly all actives have a fitted effect of over 50% in size)). Conditions: P450-Glo CYP1A2 enzyme, luciferin luminescence, 1 h; series mostly up to 115 µM.
Chain of Cytochrome P450 1A2 (Homo sapiens) (P05177 whole entry, looked up): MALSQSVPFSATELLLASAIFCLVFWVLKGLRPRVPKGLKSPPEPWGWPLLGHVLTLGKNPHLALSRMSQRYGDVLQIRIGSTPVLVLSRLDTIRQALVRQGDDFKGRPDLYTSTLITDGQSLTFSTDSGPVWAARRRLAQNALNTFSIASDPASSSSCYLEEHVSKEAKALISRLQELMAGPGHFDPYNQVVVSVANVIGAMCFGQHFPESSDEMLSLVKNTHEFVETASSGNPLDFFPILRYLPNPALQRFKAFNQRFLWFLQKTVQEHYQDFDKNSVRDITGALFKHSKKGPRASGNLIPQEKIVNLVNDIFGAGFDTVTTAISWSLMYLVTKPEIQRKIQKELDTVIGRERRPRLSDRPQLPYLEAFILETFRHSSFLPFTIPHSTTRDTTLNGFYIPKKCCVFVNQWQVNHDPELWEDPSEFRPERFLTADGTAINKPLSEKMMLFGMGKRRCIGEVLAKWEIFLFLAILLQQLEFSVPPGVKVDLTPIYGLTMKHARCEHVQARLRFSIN
Text: National Center for Advancing Translational Sciences [NCATS]
U.S. Environmental Protection Agency [EPA]
National Institutes of Environmental Health Sciences [NIEHS]
National Toxicology Program [NTP]
U.S. Food and Drug Administration [FDA]
Cytochrome P450 (CYP) enzymes are membrane-bound hemeproteins that play a key role in metabolism of drugs and xenobiotics. Evaluation of the effect of chemicals on CYP isozymes is useful to minimize the adverse drug reactions and toxicities in drug development process. Tox21 chemicals were tested for their effect on CYP enzyme activities by using P450-Glo (TM) screening systems (Promega Corporation, Madison, WI). These systems provide a luminescent method containing proluciferin substrates and are converted to luciferin products by CYP isozymes. The luciferin products formed are detected with a luciferin detection reagent, and the amount of light produced is proportional to CYP activity. P450-Glo (TM) CYP1A2 screening system (Catalog. No. V9770) was used to detect the compounds that interfere in CYP1A2 activity. The positive control compound used for CYP1A2 assay is furafylline (Sigma-Aldrich, St. Louis, MO).
Tox21 Assay Protocol Summary:
Two ul of enzyme-substrate mix was dispensed into medium binding white/solid 1536-well plates (Greiner Bio-One North America Inc., Monroe, NC) using a BioRaptr Flying Reagent Dispenser (FRD, Beckman Coulter, Brea, CA). Compounds dissolved in DMSO and positive control (furafyllline) were transferred to the assay plates at 23 nl using a Pintool station (Wako, San Diego, CA). The assay plates were incubated at room temperature for 10 min. Then 2 ul of NADPH regeneration solution was added to each well of the assay plates using an FRD and incubated at room temperature for 1 h. The reaction was stopped by adding 4 ul of detection reagent using an FRD and after 20 min incubation at room temperature the luminescence signal was measured using a ViewLux plate reader (Perkin Elmer, Shelton, CT). Data were expressed as relative luminescence units.
For `Oc1c(I)cc(I)cc1I`, the Potency was 39.9 µM (active). For `O=[N+]([O-])c1c(Cl)c(Cl)cc(Cl)c1Cl`, the Potency was 4.8 µM (active). `ClC(Cl)=C(c1ccc(Cl)cc1)c1ccccc1Cl` was tested, and the Potency was “inactive”. In the case of `CC1COC(Cn2cncn2)(c2ccc(Oc3ccc(Cl)cc3)cc2Cl)O1` (configuration not stated), the Potency is reported as 25.2 µM (active). With `ClC1=C(Cl)[C@]2(Cl)[C@@H]3[C@@H](Cl)[C@H]4O[C@H]4[C@@H]3C1(Cl)C2(Cl)Cl` the Potency was “inactive”. With `COc1ccc(C(c2ccc(OC)cc2)C(Cl)(Cl)Cl)cc1` the Potency was 25 µM (active). `N#Cc1cc([N+](=O)[O-])ccc1N` was tested, and the Potency was 35.6 µM (active). `Cc1ccc2nc3sc(=O)sc3nc2c1` was tested, and the Potency was 13.5 µM (active). In the case of `CCOC(=O)C(O)(c1ccc(Cl)cc1)c1ccc(Cl)cc1`, the Potency is reported as 40.3 µM (active) and 71 µM (active). `Nc1ccc([N+](=O)[O-])cc1` was tested, and the Potency was 39.9 µM (active). For `c1ccc2c(c1)Sc1ccccc1N2CC1CN2CCC1CC2` (configuration not stated), the Potency was “inactive”. For `CCN(CC)C(=O)Cl`, the Potency was “inactive”. `O=C(c1ccccc1)C(Cl)Cl` was tested, and the Potency was 31.7 µM (active). With `Clc1ccccc1-c1ccccc1Cl` the Potency was “inactive”. `CN1CSC(=S)N(C)C1` was tested, and the Potency was “inactive and 39.8 µM (active)”. With `CNC(=O)Oc1cc(C)c(SC)c(C)c1` the Potency was 6.33 µM (active). For `Cc1cc(C)c(C(=O)P(=O)(c2ccccc2)c2ccccc2)c(C)c1`, the Potency was “inactive”. In the case of `O=C1C(I)=CC(=C(c2cc(I)c(O)c(I)c2)c2ccccc2C(=O)O)C=C1I`, the Potency is reported as “inactive”. With `Cc1ccc(N(SC(F)(Cl)Cl)S(=O)(=O)N(C)C)cc1` the Potency was 22.4 µM (active). With `Cc1cc(C(C)(C)c2ccc(O)c(C)c2)ccc1O` the Potency was 33.9 µM (active). For `CO/C=C(/C(=O)OC)c1ccccc1Oc1cc(Oc2ccccc2C#N)ncn1`, the Potency was 41.4 µM (active). For `COc1cc(OC)c(OC)cc1C=O`, the Potency was 11 µM (active). `CC(c1ccccc1)(c1ccc(O)cc1)c1ccc(O)cc1` was tested, and the Potency was “inactive”. In the case of `OCC(c1ccc(Cl)cc1)c1ccc(Cl)cc1`, the Potency is reported as 35.6 µM (active). `O=C(Nc1ccccc1-c1ccc(Cl)cc1)c1cccnc1Cl` was tested, and the Potency was 8.42 µM (active). In the case of `Cc1nnc2n1-c1sc(CCc3ccc(CC(C)C)cc3)cc1C(c1ccccc1Cl)=NC2C` (configuration not stated), the Potency is reported as “inactive”. With `O=S(=O)(C(Cl)(Cl)Cl)C(Cl)(Cl)Cl` the Potency was 22.4 µM (active).
